Measured values taken from PubChem BioAssay.
Results filed as inconclusive are left out. Calls of active or inactive are those of the source. Rule as the data show it, unless noted: active = percent of DMSO control GFP below about 86%; inactive = the rest, inconclusive results apart.

Test: rapamycin-like changes in RPL19A-GFP expression – cell-based, S. cerevisiae, multiplex flow cytometry, primary screen (AID 1862);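 also: lower values mimic rapamycin by blocking the RPL19A rise seen in DMSO cells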
Details: S. cerevisiae RPL19A-GFP strain, flow cytometry fluorescence, 3 h; at 10 µM; active compounds read low

Percent of DMSO control GFP, inactive:
Cc1oc2cc(O)cc(O)c2c(=O)c1-c1ccc2c(c1)OCCCO2 95.6%
O=C(c1ccco1)N1CCCN(Cc2nc(-c3ccc4c(c3)OCO4)no2)CC1 104%
COc1ccc2nc(S(=O)Cc3ncc(C)c(OC)c3C)[nH]c2c1 (stereo not given) 107%
CSCCC(NC(C)=O)C(=O)Oc1ccc2c3c(c(=O)oc2c1)CCCC3 (stereo not given) 102%
CCOC(=O)C1NN=C(C(=O)c2ccccc2)C1c1ccc(Cl)cc1 (stereo not given) 98.3%
CSCCC(NC(=O)OC(C)(C)C)C(=O)Oc1ccc2c(=O)c(-c3ccc4c(c3)OCCO4)coc2c1 (stereo not given) 95.9%
COc1cc2c(cc1OC)/C(=C/c1ccc(Cl)cc1)C(=O)OC2 87.8%
COc1ccc(-c2coc3c(CN4CCOCC4)c(O)ccc3c2=O)cc1 105%
OCCC1CN(Cc2ccccc2-c2ccco2)CCN1C1CCCC1 (stereo not given) 99%
O=C(O)C1CCN(C(=O)COc2ccc3c4c(c(=O)oc3c2)CCC4)CC1 105%
Cc1ccc(C(=O)NCCNC(=O)c2ccccc2)cc1 92.8%
CC(=O)OCC(=O)[C@@]1(O)CC[C@H]2[C@@H]3CCC4=CC(=O)C=C[C@]4(C)[C@H]3[C@@H](O)C[C@@]21C 90.2%
CCCc1cc(C(N)=S)ccn1 96.9%
Cc1ccc(Cl)c(Nc2ccccc2C(=O)O)c1Cl 98.9%
COc1ccccc1/C=C/C(=O)OCCN1CCOCC1 99.8%
Fc1ccc(-c2cc(-c3ccccc3)nc(-n3cccn3)n2)cc1 96.5%
O=c1c(-c2ccccc2)c(O)c2cccc3c2n1CCC3 99.7%
COc1cc(CC(=O)NCCc2ccc(S(N)(=O)=O)cc2)cc(OC)c1OC 104%
CN(C)CCC(c1ccc(Cl)cc1)c1ccccn1 (stereo not given) 99%
Cc1ccc2nc(N=C(N)N)nc(C)c2c1 111%
CCn1c(N2CCN(CC(=O)c3c(C)n(C)c4ccc(OC)cc34)CC2)nc2c1c(=O)[nH]c(=O)n2C 101%
CC1(c2ccccc2)CC(C)(C)N2C(=O)C(=O)c3cccc1c32 (stereo not given) 108%
O=C(COc1cc(O)c2c(=O)c3ccccc3oc2c1)OCc1ccccc1 101%
C[N+](C)(C)CCOP(=O)([O-])OC[C@H](O)CO 103%
O=C(/C=C/Sc1ccccc1)c1ccccc1 106%
O=C1Cc2ccccc2C(c2ccccc2)N1 (stereo not given) 98.8%
Cc1ccc(NC(=O)CSc2nc(O)c(Cc3ccccc3)c(=O)n2-c2ccccc2)cc1 103%
COCCn1c(SCCOc2ccccc2)nc2ccccc2c1=O 99.8%
CC(=O)Oc1ccc2c(=O)c(Oc3ccccc3[N+](=O)[O-])coc2c1 99.8%
CCc1c(C(C)=O)oc2ccc3c(C)cc(=O)oc3c12 94.6%
COc1ccc(-c2[nH]ncc2CN(C)C(C)c2ccon2)c(OC)c1 (stereo not given) 92.4%
Cc1c(O)c(=O)ccn1C 90.4%
COc1ccc2cc(C(=O)Nc3ccc(S(N)(=O)=O)cc3)sc(=O)c2c1OC 93.7%
Cc1cnc(NC(=O)C2=C(O)c3ccccc3S(=O)(=O)N2C)s1 107%
O=C(O)c1ccc(N2C(=O)/C(=C\c3ccccc3)N=C2c2ccccc2)cc1 103%
O=C(CCC(=O)NCCO)NCCO 101%
CC(=O)O[C@H]1C[C@@]2(C)[C@@H](C[C@@H](O)[C@H]3[C@@]4(C)CC[C@@H](O)[C@@H](C)C4CC[C@@]32C)/C1=C(\CCC=C(C)C)C(=O)O (stereo not given in full) 102%
O=C(c1cc2cc(Br)ccc2o1)N1CCCC1 101%
CCOc1ccc2nc(NC(=O)NC3CCCCC3)sc2c1 104%
O=C(/C=C/c1c[nH]c2ccccc12)c1cccc2ccccc12 106%

Test: TOR pathway GLN3 branch reporter MEP2-GFP changes – S. cerevisiae, multiplex flow cytometry, primary screen (AID 1867;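 active = GFP response, as percent of the DMSO control, above the screen-wide mean plus 3 SD, about 139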;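 also: median GFP channel fluorescence of barcode-gated MEP2-GFP cells measured by flow cytometry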)
Details: S. cerevisiae MEP2-GFP strain, 3 h, at 10 µM, active compounds read high, 100% means same as DMSO wells

GFP response vs DMSO, inactive:
Cc1oc2cc(O)cc(O)c2c(=O)c1-c1ccc2c(c1)OCCCO2 103%
O=C(c1ccco1)N1CCCN(Cc2nc(-c3ccc4c(c3)OCO4)no2)CC1 103%
COc1ccc2nc(S(=O)Cc3ncc(C)c(OC)c3C)[nH]c2c1 (stereo not given) 105%
CSCCC(NC(C)=O)C(=O)Oc1ccc2c3c(c(=O)oc2c1)CCCC3 (stereo not given) 101%
CCOC(=O)C1NN=C(C(=O)c2ccccc2)C1c1ccc(Cl)cc1 (stereo not given) 96.6%
CSCCC(NC(=O)OC(C)(C)C)C(=O)Oc1ccc2c(=O)c(-c3ccc4c(c3)OCCO4)coc2c1 (stereo not given) 107%
COc1cc2c(cc1OC)/C(=C/c1ccc(Cl)cc1)C(=O)OC2 108%
COc1ccc(-c2coc3c(CN4CCOCC4)c(O)ccc3c2=O)cc1 99.7%
OCCC1CN(Cc2ccccc2-c2ccco2)CCN1C1CCCC1 (stereo not given) 97.6%
O=C(O)C1CCN(C(=O)COc2ccc3c4c(c(=O)oc3c2)CCC4)CC1 105%
Cc1ccc(C(=O)NCCNC(=O)c2ccccc2)cc1 96.6%
CC(=O)OCC(=O)[C@@]1(O)CC[C@H]2[C@@H]3CCC4=CC(=O)C=C[C@]4(C)[C@H]3[C@@H](O)C[C@@]21C 132%
CCCc1cc(C(N)=S)ccn1 99.6%
Cc1ccc(Cl)c(Nc2ccccc2C(=O)O)c1Cl 103%
COc1ccccc1/C=C/C(=O)OCCN1CCOCC1 119%
Fc1ccc(-c2cc(-c3ccccc3)nc(-n3cccn3)n2)cc1 106%
O=c1c(-c2ccccc2)c(O)c2cccc3c2n1CCC3 104%
COc1cc(CC(=O)NCCc2ccc(S(N)(=O)=O)cc2)cc(OC)c1OC 103%
CN(C)CCC(c1ccc(Cl)cc1)c1ccccn1 (stereo not given) 120%
Cc1ccc2nc(N=C(N)N)nc(C)c2c1 107%
CCn1c(N2CCN(CC(=O)c3c(C)n(C)c4ccc(OC)cc34)CC2)nc2c1c(=O)[nH]c(=O)n2C 104%
CC1(c2ccccc2)CC(C)(C)N2C(=O)C(=O)c3cccc1c32 (stereo not given) 97.4%
O=C(COc1cc(O)c2c(=O)c3ccccc3oc2c1)OCc1ccccc1 104%
C[N+](C)(C)CCOP(=O)([O-])OC[C@H](O)CO 103%
O=C(/C=C/Sc1ccccc1)c1ccccc1 101%
O=C1Cc2ccccc2C(c2ccccc2)N1 (stereo not given) 108%
Cc1ccc(NC(=O)CSc2nc(O)c(Cc3ccccc3)c(=O)n2-c2ccccc2)cc1 105%
COCCn1c(SCCOc2ccccc2)nc2ccccc2c1=O 108%
CC(=O)Oc1ccc2c(=O)c(Oc3ccccc3[N+](=O)[O-])coc2c1 131%
CCc1c(C(C)=O)oc2ccc3c(C)cc(=O)oc3c12 125%
COc1ccc(-c2[nH]ncc2CN(C)C(C)c2ccon2)c(OC)c1 (stereo not given) 137%
Cc1c(O)c(=O)ccn1C 121%
COc1ccc2cc(C(=O)Nc3ccc(S(N)(=O)=O)cc3)sc(=O)c2c1OC 110%
Cc1cnc(NC(=O)C2=C(O)c3ccccc3S(=O)(=O)N2C)s1 112%
O=C(O)c1ccc(N2C(=O)/C(=C\c3ccccc3)N=C2c2ccccc2)cc1 106%
O=C(CCC(=O)NCCO)NCCO 104%
CC(=O)O[C@H]1C[C@@]2(C)[C@@H](C[C@@H](O)[C@H]3[C@@]4(C)CC[C@@H](O)[C@@H](C)C4CC[C@@]32C)/C1=C(\CCC=C(C)C)C(=O)O (stereo not given in full) 107%
O=C(c1cc2cc(Br)ccc2o1)N1CCCC1 106%
CCOc1ccc2nc(NC(=O)NC3CCCCC3)sc2c1 105%
O=C(/C=C/c1c[nH]c2ccccc12)c1cccc2ccccc12 103%
